# About 8,600 (12%) of roughly 69,000 compounds showed an effect of 50% or more. This excerpt belongs to a sample that is enriched for strong results.
# Test system: Plasmodium berghei
# Assay: Screen against P. berghei liver stage (PbLuc), transformed with Luciferase, at 10uM
# Type: functional, HepG2
# Conditions: tested at 10 uM
row,Compound,INHIBITION
1,CSCC(=O)N[C@H]1CN(CC2CCOCC2)C[C@@H]1c1ccccc1,-69.6%
2,CC1N(c2cnn(C)c2)C(=O)COC12CCN(c1ccccn1)CC2 (configuration not stated),39.5%
3,CCOc1ncccc1Cn1cc2[nH]cccc-2c1=O,18%
4,CCOCC1CN(C(=O)c2ccoc2C)Cc2cnn(C)c21 (configuration not stated),23.3%
5,Fc1ccc(Cc2cccc(C3CCN(C4CCOCC4)CC3)n2)cc1,72.3%
6,COC(=O)C1CCN(C(=O)Cn2ccc(-c3ccc(F)cc3)n2)CC1,-36.4%
7,CN(C)C(=O)N1CCC2(CC1)C(c1cnn(C)c1)CC(=O)N2C (configuration not stated),39.2%
8,Cc1cc(C)cc(C(=O)NCCCNc2ncccn2)c1,55.4%
9,NCC1CCC(C(NC(=O)CC2CCCCC2)c2ccccn2)CC1 (configuration not stated),38.2%
10,CN(C)CCN1C(=O)CCC12CCN(C(=O)c1cccnc1)CC2,13.2%
11,CC1=C(c2ccc(C(C)C)cc2)S(=O)(=O)N=C1N1CCc2ccccc21,49%
12,Cc1ccc(OCC2CCCN(c3nc(CO)cs3)C2)cc1 (configuration not stated),34.4%
13,O=C(N1CCCO1)[C@@]12CCO[C@@H]1CCN(Cc1ccccc1)C2,-10.4%
14,Cc1noc(C)c1CS(=O)(=O)C(C)C(=O)N(C)c1ccccc1 (configuration not stated),11.5%
15,CN(C)C1CCN(C(=O)C2SCCc3ccccc32)CC1 (configuration not stated),19.2%
16,O=C(c1cccnc1O)N1CCN(CCc2cccs2)CC1,20.45%
17,CN(C)S(=O)(=O)N1C[C@H]2CC[C@@H](C1)N(CCC(=O)NCc1ccco1)C2,66.9%
18,NC(=O)CSCC(=O)NCC1CCCC1,50.4%
19,O=C(N1CCOCC1)N1C[C@@H]2CC[C@H]1CN(C1Cc3ccccc3C1)C2,-43.5%
20,C=C(C)CN1CCC(NC(=O)Nc2ccc(F)c(C(N)=O)c2)CC1,42.3%
21,COc1cccc(S(=O)(=O)NC(=O)COC2CCCCC2)c1,1.78%
22,CCN1CCN(CC(C)(O)c2cccc(C(F)(F)F)c2)CC1 (configuration not stated),20.1%
23,CCc1nnc2ccc(N3CCN(S(=O)(=O)c4ccc(C)s4)CC3)nn12,10.1%

row,Compound,INHIBITION
1,Cc1nc(CN2C[C@@H]3CCCO[C@@H]3[C@H](N(C)C(C)C)C2)cs1,66.8%
2,CNC(=O)NCC(=O)N(C)C(c1ccc(Cl)cc1)c1cccnc1 (configuration not stated),35.1%
3,CCc1ccc2c(C3CN(CC4CCC4)C3)ncn2c1,27.5%
4,COc1ccc(-n2cnnc2SCCC#N)cn1,33.4%
5,Cc1cnc(C(=O)N2C[C@H](N3CCOCC3)[C@@H]3OCCC[C@@H]32)cn1,45.7%
6,CN(C)CCO[C@H]1CN(Cc2ccco2)[C@@H]2COC[C@H]12,30.3%
7,N#Cc1cccnc1NCc1ccc(S(=O)(=O)NCC2CCCO2)cc1 (configuration not stated),55.6%
8,Cn1cc2c(n1)C(COCC1CC1)CN(Cc1ccccn1)C2 (configuration not stated),12.5%
9,Cc1cc(C(F)(F)F)n2nc(C3CCCN3C3CCSCC3)cc2n1 (configuration not stated),5.535%
10,CCN(CC)C(=O)CNS(=O)(=O)c1cc(Br)ccc1F,23%
11,COc1ccc(Cn2ccnc2)cc1F,-20.7%
12,CC(=O)c1c(F)cccc1NCC(O)c1ccc(F)c(F)c1 (configuration not stated),15.7%
13,N#Cc1cc(F)c(NCc2ccc(F)cc2)c(F)c1,51.7%
14,Cc1cc(C(=O)N(CC2CCCO2)c2ccncc2)c(C)o1 (configuration not stated),26.4%
15,CC(C)(CN1C[C@H](Nc2ncccn2)[C@@H](C2CC2)C1)N1CCOCC1,2.15%
16,O=C(c1ccoc1)N1CCC(NCc2ccccc2Cl)CC1,7.81%
17,c1cncc(CN2CC[C@@H]3O[C@H](COCCN4CCCC4)CC[C@@H]32)c1,-51%
18,Cc1nc(N2CCCC2)ncc1C(=O)Nc1ccc(Br)cc1,-10.2%
19,CC(C)c1cc(C(=O)NCC2(C(N)=O)CCOCC2)nn1C(C)(C)C,62.4%
20,COCCN1Cc2nccn2CC(COCc2csc(C)n2)C1 (configuration not stated),29.5%
21,CSc1ccc(CNC(c2ccccc2F)c2nccn2C)cc1 (configuration not stated),-27.24%
22,CCCN(Cc1cnn(C)c1)S(=O)(=O)c1ccc(F)c(C#N)c1,-32.4%
23,Cc1ccc(C(C(=O)NC(C)(C)CN2CCCC2)N(C)C)cc1 (configuration not stated),35.7%

row,Compound,INHIBITION
1,CCc1ccc(NC(=O)CC2Cn3ncnc3NC2=O)cc1 (configuration not stated),-4.76%
2,O=C(c1ccnnc1)N1C[C@H]2CCC[C@@]2(COCc2ccccn2)C1,31.1%
3,Cc1noc(C)c1CN1C[C@H](C)[C@]2(CCN(Cc3cccnc3)C2=O)C1,13.7%
4,COC(=O)c1ccccc1NC(=O)c1c(C)cn(C)c1CC(=O)O,19.2%
5,CSCC(=O)NC1(c2cccc(Cl)c2)CC1,8.41%
6,CCc1nccn1C1CCCN(C(=O)c2cnc3onc(C)c3c2)C1 (configuration not stated),66.4%
7,Cc1cccc(C(Nc2nccc(C)n2)C2CC2)n1 (configuration not stated),6.66%
8,Cn1ncc2c1CN(C(=O)Cc1ccccn1)CC2COCC1CC1 (configuration not stated),64.9%
9,CC(CNC(=O)N1CCNC(=O)CC1)Cc1cccs1 (configuration not stated),51.1%
10,CCn1cc2c(n1)C(COC)CN(c1ccc(C)nn1)C2 (configuration not stated),36.2%
11,CC(C)(Oc1ccc(C(N)=O)cc1)C(=O)N(CCC#N)C1CC1,23.3%
12,Cc1nc(C)n(CC2CN(c3ncccc3C#N)CCO2)n1 (configuration not stated),-14.7%
13,O=C(CCn1cncn1)NC1(c2cccc(Br)c2)CCC1,33.5%
14,COc1c(C2CCCN2C(=O)c2ccco2)c(C)nn1C (configuration not stated),7.18%
15,COc1ccc(C)cc1NC(=O)Cn1nc(C)c(C#N)c1N,16.8%
16,CCOc1ccc(CN2CC[C@@H]3CC[C@H](C2)N3)cc1CO,31.2%
17,CN(Cc1ccoc1)C(=O)C1CCN(C(=O)C2CCCC2)CC1,61.1%
18,CCOC(=O)Cn1cnc2nc3n(c2c1=O)CCC3,81.2%
19,Cc1ccc(CCCC(=O)N2CCCC(CS(N)(=O)=O)C2)s1 (configuration not stated),9.79%
20,CC(=O)NCC(=O)N1CCN(Cc2ccncc2)c2ncccc2C1,76.5%
21,Cc1cc(CN(C)C(=O)NC(C)Cc2ccco2)no1 (configuration not stated),34.2%
